Activity calls are given as the source filed them. The calls were made as follows: active = hit-call score of the fitted dose curve at least 0.9, where 1 is the maximum; inactive = score below 0.9.
Tests used:
Details in all cases: mRNA level, 48 h; actives raise or lower the signal
[1] = read-out: Cytochrome P450 7A1 (Homo sapiens) (UniProt P22680); experiment: LTEA_HepaRG_CYP7A1: Life Technologies and Expression Analysis (LTEA) Assay for Cytochrome P450 7A1 (CYP7A1) using HepaRG (AID 2283496)
Outline: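 HepaRG, 48 h exposure, 8-pt half-log series from 100 uM, 0.5% DMSO vehicle, duplicates. Readout: TaqMan qRT-PCR mRNA vs three housekeeping genes; bidirectional curve fit against DMSO baseline.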

[2] = read-out: Glutathione S-Transferase (GSTA2), GSTA2 (gene 2939); experiment: LTEA_HepaRG_GSTA2: Life Technologies and Expression Analysis (LTEA) Assay for Glutathione S-Transferase (GSTA2) using HepaRG (AID 2283497)
Outline: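 GSTA2 transcript levels came from Fluidigm TaqMan qRT-PCR normalized to three housekeeping genes, fitted in both directions against DMSO. HepaRG cultures received chemicals for 48 h in serum-free induction medium (0.5% DMSO), 8 half-log concentrations up to 100 uM, duplicate.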

[3] = read-out: growth arrest and DNA damage 45 (GADD45G), GADD45G (gene 10912); experiment: LTEA_HepaRG_GADD45G: Life Technologies and Expression Analysis (LTEA) Assay for growth arrest and DNA damage 45 (GADD45G) using HepaRG (AID 2283499)
Outline: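 GADD45G transcript level by qRT-PCR (housekeeping-normalized: ACTB, GAPDH, POLR2A) after 48 h chemical treatment of a single HepaRG lot in serum-free induction medium; eight-point half-log series up to 100 uM in 0.5% DMSO, duplicates, up- or down-regulation scored.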

[4] = read-out: Glutamate-cysteine ligase regulatory (GCLM), GCLM (gene 2730); experiment: LTEA_HepaRG_GCLM: Life Technologies and Expression Analysis (LTEA) Assay for Glutamate-cysteine ligase regulatory (GCLM) using HepaRG (AID 2283500)
Outline: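 GCLM expression quantified by qRT-PCR, normalized to three housekeeping genes, after 48 h chemical treatment of HepaRG cells in duplicate at 8 concentrations (top 100 uM, half-log steps, 0.5% DMSO). Changes fitted both directions against vehicle.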

[5] = read-out: Glutathione S-transferase M3 (GSTM3), GSTM3 (gene 2947); experiment: LTEA_HepaRG_GSTM3: Life Technologies and Expression Analysis (LTEA) Assay for Glutathione S-transferase M3 (GSTM3) using HepaRG (AID 2283501)
Outline: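 GSTM3 transcript levels came from Fluidigm TaqMan qRT-PCR normalized to three housekeeping genes, fitted in both directions against DMSO. HepaRG cultures received chemicals for 48 h in serum-free induction medium (0.5% DMSO), 8 half-log concentrations up to 100 uM, duplicate.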

[6] = read-out: Heat shock 70 kDa protein 1 (HSPA1A), gene 3303; experiment: LTEA_HepaRG_HSPA1A: Life Technologies and Expression Analysis (LTEA) Assay for Heat shock 70 kDa protein 1 (HSPA1A) using HepaRG (AID 2283502)
Outline: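 HSPA1A expression measured by qRT-PCR with ACTB/GAPDH/POLR2A normalization; curves fitted in both directions relative to DMSO vehicle. Exposure: 48 h in HepaRG cells, duplicate 8-point half-log series from 100 uM, 0.5% DMSO, serum-free induction medium.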

[7] = read-out: Hypoxia-inducible factor 1-alpha (Homo sapiens) (UniProt Q16665); experiment: LTEA_HepaRG_HIF1A: Life Technologies and Expression Analysis (LTEA) Assay for Hypoxia-inducible factor 1 (HIF1A) Trancription factor using HepaRG (AID 2283503)
Outline: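 HIF1A transcript level read by qRT-PCR (ACTB, GAPDH, POLR2A normalization) after 48 h chemical exposure of HepaRG cultures. Eight half-log concentrations, top 100 uM, 0.5% DMSO vehicle, duplicates; bidirectional curve fit against DMSO baseline.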

[8] = read-out: 3-Hydroxy-3-Methylglutaryl-CoA Synthase 2 (HMGCS2), HMGCS2 (gene 3158); experiment: LTEA_HepaRG_HMGCS2: Life Technologies and Expression Analysis (LTEA) Assay for 3-Hydroxy-3-Methylglutaryl-CoA Synthase 2 (HMGCS2) using HepaRG (AID 2283504)
Outline: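 Readout is HMGCS2 transcript by qRT-PCR, housekeeping-normalised (ACTB/GAPDH/POLR2A) and fitted bidirectionally against 0.5% DMSO. Differentiated HepaRG cells received chemicals 48 h, duplicate wells, eight half-log concentrations topping at 100 uM.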

[9] = read-out: HGF (gene 3082); experiment: LTEA_HepaRG_HGF: Life Technologies and Expression Analysis (LTEA) Assay for Hepatocyte Growth Facto (HGF) using HepaRG (AID 2283505)
Outline: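 HGF transcript was quantified by TaqMan qRT-PCR against three housekeeping genes after 48 h treatment of HepaRG cells. Exposure ran in duplicate over eight half-log steps topping at 100 uM in 0.5% DMSO vehicle.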

[10] = read-out: Insulin Like Growth Factor 1 (IGF1), IGF1 (gene 3479); experiment: LTEA_HepaRG_IGF1: Life Technologies and Expression Analysis (LTEA) Assay for Insulin Like Growth Factor 1 (IGF1) using HepaRG (AID 2283506)
Outline: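 Expression measured by TaqMan qRT-PCR on a Fluidigm array, with three housekeeping genes for normalisation, after 48 h treatment of HepaRG cells. Top concentration 100 uM with half-log steps, 0.5% DMSO vehicle, bidirectional fit.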

[11] = read-out: Intercellular Adhesion Molecule 1 (ICAM1), ICAM1 (gene 3383); experiment: LTEA_HepaRG_ICAM1: Life Technologies and Expression Analysis (LTEA) Assay for Intercellular Adhesion Molecule 1 (ICAM1) using HepaRG (AID 2283507)
Outline: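 ICAM1 transcript levels measured by qRT-PCR, normalized to three housekeeping genes (ACTB, GAPDH, POLR2A), after 48 h chemical exposure of HepaRG cells. Duplicate eight-point half-log series from 100 uM in 0.5% DMSO; gain or loss fitted against vehicle.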

[12] = read-out: Insulin-like growth factor-binding protein 1 (IGFBP1), IGFBP1 (gene 3484); experiment: LTEA_HepaRG_IGFBP1: Life Technologies and Expression Analysis (LTEA) Assay for Insulin-like growth factor-binding protein 1 (IGFBP1) using HepaRG (AID 2283508)
Outline: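 Read-out is qRT-PCR transcript level normalized to three housekeeping genes, fitted in both directions against 0.5% DMSO. Differentiated HepaRG cells received eight half-log concentrations (top 100 uM) in duplicate for 48 h in serum-free induction medium.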

[13] = read-out: Interleukin 6 (IL6), IL6 (gene 3569); experiment: LTEA_HepaRG_IL6: Life Technologies and Expression Analysis (LTEA) Assay for Interleukin 6 (IL6) using HepaRG (AID 2283509)
Outline: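 Transcript levels, normalized to three housekeeping genes, were quantified by qRT-PCR after 48 h chemical treatment of HepaRG cells. Eight-point half-log series from 100 uM in 0.5% DMSO, duplicates. Fitted both directions against DMSO baseline.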

[14] = read-out: Interleukin 6 Receptor (IL6R), IL6R (gene 3570); experiment: LTEA_HepaRG_IL6R: Life Technologies and Expression Analysis (LTEA) Assay for Interleukin 6 Receptor (IL6R) using HepaRG (AID 2283510)
Outline: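 IL6R transcript level by qRT-PCR after 48 h chemical exposure (8-point, half-log, max 100 uM, 0.5% DMSO vehicle) of HepaRG cells in serum-free induction medium. Normalized to three housekeeping genes; curves fitted in both directions relative to DMSO.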

[15] = read-out: Potassium channel subfamily K member 1 (KCNK1), KCNK1 (gene 3775); experiment: LTEA_HepaRG_KCNK1: Life Technologies and Expression Analysis (LTEA) Assay for Potassium channel subfamily K member 1 (KCNK1) using HepaRG (AID 2283511)
Outline: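 KCNK1 transcript measured by TaqMan qRT-PCR against three housekeeping genes, after HepaRG cells were treated 48 h with eight half-log concentrations (top 100 uM, 0.5% DMSO). Curves fitted bidirectionally relative to vehicle.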

[16] = read-out: Keratin 19 (KRT19), KRT19 (gene 3880); experiment: LTEA_HepaRG_KRT19: Life Technologies and Expression Analysis (LTEA) Assay for Keratin 19 (KRT19) using HepaRG (AID 2283512)
Outline: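 KRT19 transcript measured by TaqMan qRT-PCR, referenced to three housekeeping genes, after HepaRG cells received test chemicals for 48 h. Eight half-log concentrations, top 100 uM, 0.5% DMSO vehicle; increases and decreases both fitted.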

[17] = read-out: JUN Transcription Factor, JUN (gene 3725); experiment: LTEA_HepaRG_JUN: Life Technologies and Expression Analysis (LTEA) Assay for JUN Transcription Factor using HepaRG (AID 2283513)
Outline: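 mRNA measured by TaqMan qRT-PCR after 48 h chemical exposure of HepaRG cultures; normalization to three housekeeping genes. Duplicate eight-point half-log curves from 100 uM in 0.5% DMSO; gain or loss fitted against DMSO baseline.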

[18] = read-out: Lipase C (LIPC), LIPC (gene 3990); experiment: LTEA_HepaRG_LIPC: Life Technologies and Expression Analysis (LTEA) Assay for Lipase C (LIPC) using HepaRG (AID 2283514)
Outline: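 LIPC expression was quantified by qRT-PCR against three housekeeping genes (ACTB, GAPDH, POLR2A). Differentiated human HepaRG cells received eight half-log doses (top 100 uM, 0.5% DMSO) in duplicate for 48 h; fitting bidirectional relative to DMSO.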

[19] = read-out: Lipoprotein lipase (LPL), LPL (gene 4023); experiment: LTEA_HepaRG_LPL: Life Technologies and Expression Analysis (LTEA) Assay for Lipoprotein lipase (LPL) using HepaRG (AID 2283515)
Outline: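 LPL transcript levels quantified by TaqMan qRT-PCR against three housekeeping genes after 48 h chemical treatment of HepaRG cells. Eight-point half-log series from 100 uM in 0.5% DMSO, tested in duplicate; bidirectional fitting versus vehicle.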

[20] = read-out: Glutamate-cysteine ligase catalytic (GCLC), GCLC (gene 2729); experiment: LTEA_HepaRG_GCLC: Life Technologies and Expression Analysis (LTEA) Assay for Glutamate-cysteine ligase catalytic (GCLC) using HepaRG (AID 2283498)
Outline: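 Expression by TaqMan qRT-PCR, normalized to three housekeeping genes (ACTB, GAPDH, POLR2A), with up- or down-regulation fitted against DMSO. HepaRG cells dosed in duplicate for 48 h with 8 half-log concentrations up to 100 uM, vehicle 0.5% DMSO.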

Measured: outcome

Chain of Hypoxia-inducible factor 1-alpha (Homo sapiens) (Q16665 whole entry, looked up): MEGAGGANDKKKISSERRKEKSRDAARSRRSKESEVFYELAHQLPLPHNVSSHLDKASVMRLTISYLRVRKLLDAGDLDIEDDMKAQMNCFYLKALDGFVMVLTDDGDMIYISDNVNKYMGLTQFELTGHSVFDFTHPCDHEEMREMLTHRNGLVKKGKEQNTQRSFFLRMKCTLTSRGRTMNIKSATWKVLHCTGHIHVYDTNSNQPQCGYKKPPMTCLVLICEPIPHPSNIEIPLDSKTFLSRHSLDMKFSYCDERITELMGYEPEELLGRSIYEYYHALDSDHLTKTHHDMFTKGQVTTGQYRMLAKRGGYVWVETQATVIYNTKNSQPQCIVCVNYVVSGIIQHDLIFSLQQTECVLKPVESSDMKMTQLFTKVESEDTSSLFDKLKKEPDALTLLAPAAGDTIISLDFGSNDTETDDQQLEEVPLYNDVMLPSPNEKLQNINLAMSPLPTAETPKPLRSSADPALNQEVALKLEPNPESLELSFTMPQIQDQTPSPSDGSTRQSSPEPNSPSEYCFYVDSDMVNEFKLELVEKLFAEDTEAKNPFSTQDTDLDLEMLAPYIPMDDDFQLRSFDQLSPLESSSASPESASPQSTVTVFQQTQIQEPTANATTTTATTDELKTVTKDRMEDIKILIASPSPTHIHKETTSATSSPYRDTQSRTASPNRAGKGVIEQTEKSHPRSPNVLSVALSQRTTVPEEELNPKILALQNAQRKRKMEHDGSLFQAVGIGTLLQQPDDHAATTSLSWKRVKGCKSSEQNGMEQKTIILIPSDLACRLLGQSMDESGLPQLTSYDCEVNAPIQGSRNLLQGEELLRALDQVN

OC[C@H]1O[C@@H]2O[C@H]3[C@H](O)[C@@H](O)[C@@H](O[C@H]4[C@H](O)[C@@H](O)[C@@H](O[C@H]5[C@H](O)[C@@H](O)[C@@H](O[C@H]6[C@H](O)[C@@H](O)[C@@H](O[C@H]7[C@H](O)[C@@H](O)[C@@H](O[C@H]1[C@H](O)[C@H]2O)O[C@@H]7CO)O[C@@H]6CO)O[C@@H]5CO)O[C@@H]4CO)O[C@@H]3CO
not listed: [20]
inactive: all other assays above

C=CN1CCCC1=O
not listed: [13]
inactive: all other assays above

O=S(=O)(O)c1ccc(N=Nc2c(O)ccc3cc(S(=O)(=O)O)ccc23)cc1
not listed: [20]
inactive: all other assays above

— PubChem BioAssay (EPA / NIEHS)
